Our source for the growth inhibition values is PubChem BioAssay (NCI).

Structures are written as SMILES. About 79,000 compounds went through this panel and 15% of them were active in at least one assay; those are over-represented in the sample as a whole. Unmarked numbers belong to inactive results. Active and inactive are the calls of the source. Rule as the data show it: active = growth inhibition above about 70%; inactive = the rest.

Experiment [1] in a line: NCI Yeast Anticancer Drug Screen. Data for the rad50 strain (AID 155).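 Also: 0% = growth of vehicle-only cultures of the same strain.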 To be noted: S. cerevisiae rad50 strain growth inhibition, active compounds read high. The procedure, abridged: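 Relative growth inhibition (compound vs vehicle) was measured in yeast with a defined repair-gene alteration.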
Experiment [2] can be described thus: NCI Yeast Anticancer Drug Screen. Data for the mec2-1 strain (AID 157). To be noted: S. cerevisiae mec2-1 strain, active compounds read high. In a few lines:
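Strain: mec2-1 (DNA repair/cell cycle alteration). Compound exposure, then growth measured; inhibition expressed relative to vehicle.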

Experiment [3] can be described thus: NCI Yeast Anticancer Drug Screen. Data for the sgs1 mgt1 strain (AID 161).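 Also: 0% = growth of cultures given vehicle only.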 To be noted: S. cerevisiae sgs1 mgt1 strain, active compounds read high. In a few lines: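 Read-out: growth inhibition vs vehicle controls. Cells: mutant yeast strain deficient in DNA damage repair.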
A short description of experiment [4]: NCI Yeast Anticancer Drug Screen. Data for the cln2 rad14 strain (AID 165).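 Also: 0% = growth equal to vehicle treated cultures.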 To be noted: S. cerevisiae cln2 rad14 strain, active compounds read high. In a few lines: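 Compounds are applied to the cln2 rad14 yeast strain, and growth is then compared with that of vehicle-treated cultures to give inhibition.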
Experiment [5] is described as follows: NCI Yeast Anticancer Drug Screen. Data for the bub3 strain (AID 167). Particulars: S. cerevisiae bub3 mutant strain, active compounds read high. The procedure, abridged: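 Screening used yeast with an engineered genetic alteration affecting cell cycle control. Compound-exposed cultures were compared with vehicle cultures, and reduced growth was taken as inhibition.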

Experiment [6] is described as follows: NCI Yeast Anticancer Drug Screen. Data for the mlh1 rad18 strain (AID 175). Particulars: S. cerevisiae mlh1 rad18 strain growth inhibition, active compounds read high. The procedure, abridged: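 Read-out is yeast growth inhibition, calculated against vehicle-only controls. The compound was applied to a strain engineered with DNA damage repair alterations.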
Where [7] appears, read: at 5.0 µM (retest, dose inferred, filed as 0.5).
Where [8] appears, read: at 50.0 µM (retest, dose inferred, filed as 5.0).

In the case of `CCCCCCCCCCCCC1N=C(N)N2CCCC2=C1C(=O)OC` (stereo not given), the growth inhibition in experiment [1] (setting [7]) was 82% (active); in experiment [1] (setting [8]), 99% (active); in experiment [1] (at 50.0 µM), 89.2% (active); in experiment [2] (setting [7]), 99% (active); in experiment [2] (setting [8]), 99% (active); in experiment [2] (at 50.0 µM) it was 91.5% (active). Besides, the growth inhibition is 69% in experiment [3] (setting [7]); 99% (active) in experiment [3] (setting [8]); 87.4% (active) in experiment [3] (at 50.0 µM); 100% (active) in experiment [4] (setting [7]); 99% (active) in experiment [4] (setting [8]); 90.5% (active) in experiment [4] (at 50.0 µM). Moreover, the growth inhibition in experiment [5] (setting [7]) is 99% (active); in experiment [5] (setting [8]), 99% (active); in experiment [5] (at 50.0 µM), 90.4% (active); in experiment [6] (setting [7]), 99% (active); in experiment [6] (setting [8]), 99% (active); in experiment [6] (at 50.0 µM), 84.7% (active).
On to `O=C(Nc1cccc(Cl)c1)Oc1c(Br)cc(Br)cc1Br`, for which the growth inhibition was 18% in experiment [1] (setting [7]); 98% (active) in experiment [1] (setting [8]); 99% (active) in experiment [1] (at 50.0 µM); 22% in experiment [2] (setting [7]); 99% (active) in experiment [2] (setting [8]); 98.7% (active) in experiment [2] (at 50.0 µM). The growth inhibition was 34% in experiment [3] (setting [7]); 98% (active) in experiment [3] (setting [8]); 99% (active) in experiment [3] (at 50.0 µM); -4% in experiment [4] (setting [7]); 98% (active) in experiment [4] (setting [8]); 94.5% (active) in experiment [4] (at 50.0 µM). For the same compound, the growth inhibition in experiment [5] (setting [7]) is -7%; in experiment [5] (setting [8]), 99% (active); in experiment [5] (at 50.0 µM) it was 97.1% (active); in experiment [6] (setting [7]) it was 24%; in experiment [6] (setting [8]), 99% (active); in experiment [6] (at 50.0 µM), 99.4% (active).
For the compound `COC(=O)c1cn(NS(=O)(=O)c2ccc(OC)cc2)cc1C(=O)OC`, the growth inhibition in experiment [1] (setting [7]) was -6%; in experiment [1] (setting [8]), 8%; in experiment [1] (at 50.0 µM), 16.4%; in experiment [2] (setting [7]), -5%; in experiment [2] (setting [8]), 4%; in experiment [2] (at 50.0 µM), 6.65%. Moreover, the growth inhibition in experiment [3] (setting [7]) was -6%; in experiment [3] (setting [8]), 14%; in experiment [3] (at 50.0 µM) it was 29.8%; in experiment [4] (setting [7]) it was -1%; in experiment [4] (setting [8]), 0%; in experiment [4] (at 50.0 µM), 33.9%. The growth inhibition was -5% in experiment [5] (setting [7]); 8% in experiment [5] (setting [8]); -1.9% in experiment [5] (at 50.0 µM); -5% in experiment [6] (setting [7]); 6% in experiment [6] (setting [8]); 20.9% in experiment [6] (at 50.0 µM).
Regarding `O=C1NN(C2=NNC3(C(=O)N2)c2ccccc2-c2ccccc23)C(c2ccccc2)=N/C1=C/c1ccc(Cl)cc1`, the growth inhibition in experiment [1] (setting [7]) was -9%; in experiment [1] (setting [8]), -5%; in experiment [1] (at 50.0 µM), 32.4%; in experiment [2] (setting [7]) it was -13%; in experiment [2] (setting [8]), -5%; in experiment [2] (at 50.0 µM) it was 17.4%. In addition, the growth inhibition was -1% in experiment [3] (setting [7]); 6% in experiment [3] (setting [8]); -13.5% in experiment [3] (at 50.0 µM); -10% in experiment [4] (setting [7]); 3% in experiment [4] (setting [8]); -3.25% in experiment [4] (at 50.0 µM). For the same compound, the growth inhibition in experiment [5] (setting [7]) was -16%; in experiment [5] (setting [8]) it was -16%; in experiment [5] (at 50.0 µM), 18.4%; in experiment [6] (setting [7]), -48%; in experiment [6] (setting [8]) it was -10%; in experiment [6] (at 50.0 µM), 44.1%.
Consider `S=P([S][Sn]([S]P(=S)(c1ccccc1)c1ccccc1)([c]1ccccc1)[c]1ccccc1)(c1ccccc1)c1ccccc1`, for which the growth inhibition was 22% in experiment [1] (setting [7]); 82% (active) in experiment [1] (setting [8]); 34.9% in experiment [1] (at 50.0 µM); 21% in experiment [2] (setting [7]); 73% (active) in experiment [2] (setting [8]); 19.6% in experiment [2] (at 50.0 µM). In addition, the growth inhibition in experiment [3] (setting [7]) is 33%; in experiment [3] (setting [8]), 96% (active); in experiment [3] (at 50.0 µM), 91.9% (active); in experiment [4] (setting [7]), 25%; in experiment [4] (setting [8]), 48%; in experiment [4] (at 50.0 µM), 89.9% (active). Also, the growth inhibition in experiment [5] (setting [7]) was 24%; in experiment [5] (setting [8]) it was 69%; in experiment [5] (at 50.0 µM) it was 89.2% (active); in experiment [6] (setting [7]), 33%; in experiment [6] (setting [8]), 92% (active); in experiment [6] (at 50.0 µM), 77.8% (active).
As to `O=C(c1cccs1)N(C(=S)N1CCN(c2ccccn2)CC1)c1ccccc1`, the growth inhibition is 10% in experiment [1] (setting [7]); 16% in experiment [1] (setting [8]); 15.4% in experiment [1] (at 50.0 µM); -8% in experiment [2] (setting [7]); 8% in experiment [2] (setting [8]); 7.85% in experiment [2] (at 50.0 µM). For the same compound, the growth inhibition was 3% in experiment [3] (setting [7]); 1% in experiment [3] (setting [8]); 36.6% in experiment [3] (at 50.0 µM); 6% in experiment [4] (setting [7]); 10% in experiment [4] (setting [8]); 20.8% in experiment [4] (at 50.0 µM). Besides, the growth inhibition is -2% in experiment [5] (setting [7]); 3% in experiment [5] (setting [8]); 16.1% in experiment [5] (at 50.0 µM); -3% in experiment [6] (setting [7]); 14% in experiment [6] (setting [8]); 63.8% in experiment [6] (at 50.0 µM).
Take `CCOc1ccccc1N=Nc1ccc2oc(=O)c(C(=O)Nc3cccc(C)c3)cc2c1`: the growth inhibition in experiment [1] (setting [7]) was 3%; in experiment [1] (setting [8]), 13%; in experiment [1] (at 50.0 µM), 52.1%; in experiment [2] (setting [7]) it was 3%; in experiment [2] (setting [8]), -2%; in experiment [2] (at 50.0 µM) it was 25.9%. In addition, the growth inhibition in experiment [3] (setting [7]) was 8%; in experiment [3] (setting [8]), -5%; in experiment [3] (at 50.0 µM) it was 64.8%; in experiment [4] (setting [7]), -4%; in experiment [4] (setting [8]) it was 4%; in experiment [4] (at 50.0 µM), -76%. In addition, the growth inhibition in experiment [5] (setting [7]) was -4%; in experiment [5] (setting [8]), -12%; in experiment [5] (at 50.0 µM), 9.9%; in experiment [6] (setting [7]), 3%; in experiment [6] (setting [8]), 12%; in experiment [6] (at 50.0 µM), 89% (active).
For `CC/C(=N\O)c1ccc2cc(Br)c3ccccc3c2c1`, the growth inhibition in experiment [1] (setting [7]) is 5%; in experiment [1] (setting [8]), 89% (active); in experiment [1] (at 50.0 µM), 98.7% (active); in experiment [2] (setting [7]) it was -2%; in experiment [2] (setting [8]), 89% (active); in experiment [2] (at 50.0 µM), 98.9% (active). Moreover, the growth inhibition is 10% in experiment [3] (setting [7]); 88% (active) in experiment [3] (setting [8]); 98.7% (active) in experiment [3] (at 50.0 µM); -10% in experiment [4] (setting [7]); 84% (active) in experiment [4] (setting [8]); 96.8% (active) in experiment [4] (at 50.0 µM). The growth inhibition in experiment [5] (setting [7]) was -4%; in experiment [5] (setting [8]) it was 87% (active); in experiment [5] (at 50.0 µM) it was 98.8% (active); in experiment [6] (setting [7]) it was 5%; in experiment [6] (setting [8]), 88% (active); in experiment [6] (at 50.0 µM), 98.6% (active).
As for `O=[N+]([O-])C1=Cc2cc(Cl)ccc2OC1c1cccc2ccccc12` (stereo not given), the growth inhibition in experiment [1] (setting [7]) was 98% (active); in experiment [1] (setting [8]) it was 83% (active); in experiment [1] (at 50.0 µM), 80.5% (active); in experiment [2] (setting [7]), 97% (active); in experiment [2] (setting [8]) it was 81% (active); in experiment [2] (at 50.0 µM), 88.2% (active). The growth inhibition was 97% (active) in experiment [3] (setting [7]); 86% (active) in experiment [3] (setting [8]); 84.2% (active) in experiment [3] (at 50.0 µM); 97% (active) in experiment [4] (setting [7]); 80% (active) in experiment [4] (setting [8]); 87.1% (active) in experiment [4] (at 50.0 µM). Further, the growth inhibition in experiment [5] (setting [7]) is 97% (active); in experiment [5] (setting [8]) it was 91% (active); in experiment [5] (at 50.0 µM), 85.5% (active); in experiment [6] (setting [7]), 98% (active); in experiment [6] (setting [8]), 87% (active); in experiment [6] (at 50.0 µM), 75.8% (active).
For the compound `O=C1OC2(CCCCC2)OC(=O)C1=Cc1ccc([N+](=O)[O-])s1`, the growth inhibition in experiment [1] (setting [7]) was 9%; in experiment [1] (setting [8]), 99% (active); in experiment [1] (at 50.0 µM), 56.1%; in experiment [2] (setting [7]), 6%; in experiment [2] (setting [8]) it was 100% (active); in experiment [2] (at 50.0 µM) it was 27.4%. Besides, the growth inhibition in experiment [3] (setting [7]) is 9%; in experiment [3] (setting [8]), 99% (active); in experiment [3] (at 50.0 µM), 99.8% (active); in experiment [4] (setting [7]) it was 4%; in experiment [4] (setting [8]) it was 61%; in experiment [4] (at 50.0 µM), 10%. For the same compound, the growth inhibition in experiment [5] (setting [7]) is 0%; in experiment [5] (setting [8]) it was 99% (active); in experiment [5] (at 50.0 µM), 22.6%; in experiment [6] (setting [7]) it was 14%; in experiment [6] (setting [8]) it was 99% (active); in experiment [6] (at 50.0 µM), 30.7%.
